# Over roughly 68,000 sequences, “fluorescence intensity (a.u.)” has its median near 9,100; the highest 2% begin near 16,000. This is one part of a sample in which the highest values are shown more often than they occur.
# Target: OsWRKY34 (Oryza sativa, UniProt Q0JBA9 1-250)
# Assay: protein-binding microarray (RPBM); PBS, 2% BSA, 51.3 ng/ul salmon testes DNA, 50 uM zinc acetate, 200 nM TF, 25 C, 1 h; high values mean tight binding
# Conditions: protein: recombinant; tags: N-terminal polyhistidine and DsRed monomer fusion (pET32a); label: CyDye5-dUTP incorporated in the synthesized complementary strand; 3' TTTTT single-stranded linker to array surface; dsDNA, one strand shown
# Outline: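 Ni–NTA purification followed expression in E. coli BL21-CodonPlus of transcription factors fused N-terminally to a polyhistidine tag and DsRed. At 200 nM in PBS with 2% BSA, salmon testes DNA and 50 µM zinc acetate, the protein was incubated for 1 h at 25 °C with a custom Agilent array that had been primer-extended with Cy5-dUTP and blocked with 2% BSA. After washing, the array was read on an Axon 4000B scanner. The binding signal is per-feature fluorescence intensity in arbitrary units.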
# Chain of OsWRKY34 (Q0JBA9 entry or part of it): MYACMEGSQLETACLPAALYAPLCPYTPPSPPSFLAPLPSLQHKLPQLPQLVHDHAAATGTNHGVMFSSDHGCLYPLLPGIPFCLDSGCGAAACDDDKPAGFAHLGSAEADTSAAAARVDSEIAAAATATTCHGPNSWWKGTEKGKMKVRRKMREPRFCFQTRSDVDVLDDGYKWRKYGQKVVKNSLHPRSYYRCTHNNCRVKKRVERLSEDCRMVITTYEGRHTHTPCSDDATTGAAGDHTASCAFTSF
row,Sequence,binding signal
1,CAGGGCCATGTTCGCTGATACATTGTGTTGGATTGCACTGCGGAGTCACCTAGTGCAG,8030 fluorescence intensity (a.u.)
2,GAACCTGTCTACATCGGCCGTGTCTCGTGCACTTGCTCTCCGGAGTCACCTAGTGCAG,10700 fluorescence intensity (a.u.)
3,CGATGGCTGGAGGGGAGGCGGCGGCGCATCGTGGCGGGCGCGGAGTCACCTAGTGCAG,8030 fluorescence intensity (a.u.)
4,GCCGGCCTGGGAGGCCGAAGGTTGGGGATGACAGGTGGGGCGGAGTCACCTAGTGCAG,8920 fluorescence intensity (a.u.)
5,CAATTTGGCATTTGGCATTTGCTAGTCTATAGTAGCAAATCGGAGTCACCTAGTGCAG,8130 fluorescence intensity (a.u.)
6,TCACTCATGCAGAGTCACAGCTTGTATAGTTGTAATGCATCGGAGTCACCTAGTGCAG,9000 fluorescence intensity (a.u.)
7,GAAAGATTTTCACCGTTTGGGTAGGTTGGGGATGGGATGACGGAGTCACCTAGTGCAG,11400 fluorescence intensity (a.u.)
8,GAAAATCTGTGGGAGGGGAGGGGAGGGGACGAGGGGACAGCGGAGTCACCTAGTGCAG,19000 fluorescence intensity (a.u.)
9,GTGTGTGCCTCCTTTTCTCTTCTTCAGTTTTCAACTCAAACGGAGTCACCTAGTGCAG,9440 fluorescence intensity (a.u.)
10,AGTCCCAAGTCACAACTGACAACAAGGCAACTACTACTACCGGAGTCACCTAGTGCAG,8360 fluorescence intensity (a.u.)
11,TCGCTTTTTACTTTTTATTTTTTTACACATCCGACTCAAACGGAGTCACCTAGTGCAG,8260 fluorescence intensity (a.u.)
12,GGGTATTGTAGTAACTTCCTGTGCACCATCGGGGTTAAGACGGAGTCACCTAGTGCAG,10500 fluorescence intensity (a.u.)
13,GGGTTTTTTTTTTTTTTGCTGCTTTGCTTAGCACTTTTTTCGGAGTCACCTAGTGCAG,8340 fluorescence intensity (a.u.)
14,TCCCTAAATATTTGACGCCGTTGACTTTTTTAAACATGTTCGGAGTCACCTAGTGCAG,26400 fluorescence intensity (a.u.)
15,CTGATGGTGTTGGTGATGGTGGTGCGGGTGCGGCAGTTGACGGAGTCACCTAGTGCAG,13200 fluorescence intensity (a.u.)
16,ATGTTTGACACCGTTGATTTTTTAACACATGTTTGACCGTCGGAGTCACCTAGTGCAG,9910 fluorescence intensity (a.u.)
17,TTTCTTTTTCTTGGTTTTTTTTTGTCTTTTCTTCTTTTTCCGGAGTCACCTAGTGCAG,18200 fluorescence intensity (a.u.)
18,GTTCTTCTTCTTCTTCTTCTTTTTTTCGTCCAAGGCCACTCGGAGTCACCTAGTGCAG,8280 fluorescence intensity (a.u.)
19,TGCTTTCGTTGGGTTGGGGAAGGGGAGGCGTCGCTTGGTCCGGAGTCACCTAGTGCAG,17100 fluorescence intensity (a.u.)
20,CATATGTTTTGTTTTGCTTTGGGGCTTTTAGTAGTAGTTCCGGAGTCACCTAGTGCAG,9460 fluorescence intensity (a.u.)
21,CGGAGAAGTCCGGGCAGGCAAGGGGATGGGGATGGGGATGCGGAGTCACCTAGTGCAG,12400 fluorescence intensity (a.u.)
22,CGTATCTGCTCTGTTTTTCATCTCCTGTCATTTGTCTAAACGGAGTCACCTAGTGCAG,18500 fluorescence intensity (a.u.)

row,Sequence,binding signal
1,GGCGGTATCGACGAAGAATCTCGGGGCGGTGGGGAGGTTTCGGAGTCACCTAGTGCAG,17700 fluorescence intensity (a.u.)
2,AACCTACTAGCTAGCTTAGTGTACTCTGTGTACTGTATATCGGAGTCACCTAGTGCAG,8190 fluorescence intensity (a.u.)
3,GCTCGCTTTCTCAGGTCTTTCTCTTCCCCGTATCCCCACTCGGAGTCACCTAGTGCAG,10500 fluorescence intensity (a.u.)
4,ATATTCTCATTTTCAGTCTGTTGCACTAATTTTGCTATTTCGGAGTCACCTAGTGCAG,12800 fluorescence intensity (a.u.)
5,GGTGACCATTCCTAGTTTCCTACCCCTCATGTTTTTCTTTCGGAGTCACCTAGTGCAG,17000 fluorescence intensity (a.u.)
6,GACTTTTTAGCATATGTTTGACCGTTCGTCTTATTCAAAACGGAGTCACCTAGTGCAG,10600 fluorescence intensity (a.u.)
7,GCCGTTGACTTTTTATCCAACGTTTGATCATTCGTCTTATCGGAGTCACCTAGTGCAG,40800 fluorescence intensity (a.u.)
8,CCTCCCTCACCGTCTTCCGCCTCGCCATCTCCAGCTCCGACGGAGTCACCTAGTGCAG,10100 fluorescence intensity (a.u.)
9,TATATATACACACACACACAAACACACACACACACACACACGGAGTCACCTAGTGCAG,8720 fluorescence intensity (a.u.)
10,GTTTGTGTTCTTGGATTGGGTTGGGTTGGGTTGGTGAGGTCGGAGTCACCTAGTGCAG,17600 fluorescence intensity (a.u.)
11,TTGTTGGCTCAATATAGTTATCCTCCTTTGACCCAGTTAACGGAGTCACCTAGTGCAG,9120 fluorescence intensity (a.u.)
12,GGCCTCCTTCATCACGCCCTGGATCTCACTGACTAAAAACCGGAGTCACCTAGTGCAG,8030 fluorescence intensity (a.u.)
13,GGGTATTTTTTAAGTAGCTAGGTGTATAATTAAATTAGTTCGGAGTCACCTAGTGCAG,8760 fluorescence intensity (a.u.)
14,GGACTGCTCCACCATTTTTAGTCCCGGTTGGTAATACCAACGGAGTCACCTAGTGCAG,8570 fluorescence intensity (a.u.)
15,GTCATTGTTTGGAGTGGAGTTTTGCTTAGATTAATCTGTCCGGAGTCACCTAGTGCAG,8860 fluorescence intensity (a.u.)
16,TACTCGTTTGGTTGTAATTTTTTTCCGCGTCTTTTCATCTCGGAGTCACCTAGTGCAG,11200 fluorescence intensity (a.u.)
17,TTCACAATGTAAGCCATTCTAGCATTTTCCATATTTATATCGGAGTCACCTAGTGCAG,8240 fluorescence intensity (a.u.)
18,GATTATTTGCTTTACGGTTTTTTAAAAAAATTTCTTCATACGGAGTCACCTAGTGCAG,9590 fluorescence intensity (a.u.)
19,TTCCGTTTCTGTTCCGTTTGGTTTTTCCTTGTTCTTTCGGCGGAGTCACCTAGTGCAG,12900 fluorescence intensity (a.u.)
20,ACTCTCTTCCTCACGACGCACCACGGGCTAGCCACTCCTACGGAGTCACCTAGTGCAG,8340 fluorescence intensity (a.u.)
21,GTTATTCAAAACTATAGTTATCTTCCGCCTATTTTTTTATCGGAGTCACCTAGTGCAG,10600 fluorescence intensity (a.u.)
22,GGTTTCAAGAAAAGGAAAAGAAAAACTAAACGTAGTATAACGGAGTCACCTAGTGCAG,11300 fluorescence intensity (a.u.)

row,Sequence,binding signal
1,ACGTTGGATTGGTGGTGGACGGGCGCGATGGGTTGGGGTGCGGAGTCACCTAGTGCAG,9930 fluorescence intensity (a.u.)
2,CACCGTTAACTTTTTATTACGTATTTGACCATTTGTCTTACGGAGTCACCTAGTGCAG,10200 fluorescence intensity (a.u.)
3,TATGATATGTGTGCCTCAGTTGTTGTGCTTGCTGATGTGTCGGAGTCACCTAGTGCAG,9730 fluorescence intensity (a.u.)
4,AACCCTCATCTACTTCTGGCCCTCTAAGAGTTCTCCACTACGGAGTCACCTAGTGCAG,8400 fluorescence intensity (a.u.)
5,GGGCGCGATGGGTTGGGGTGTGTTTCCGTGGATTGATGACCGGAGTCACCTAGTGCAG,21100 fluorescence intensity (a.u.)
6,GCATCCTAACATCCCGCCGAAGGACCTTTTCAACCTCATCCGGAGTCACCTAGTGCAG,8300 fluorescence intensity (a.u.)
7,GCTTTTGAGTTGACAGCCACCGTTTTTAACCAACGCGCGACGGAGTCACCTAGTGCAG,8140 fluorescence intensity (a.u.)
8,ATTGTATTTCTATATGGACTCTGCTTTTTATTTTTCTCCGCGGAGTCACCTAGTGCAG,8930 fluorescence intensity (a.u.)
9,GGCACCGGCGGAGGGGCGCGGGAGGGGAGGCGGCGGCGAGCGGAGTCACCTAGTGCAG,15600 fluorescence intensity (a.u.)
10,AACCTCAATTTTGTTTGTTTTGCCTTTTGGTTCAAATACTCGGAGTCACCTAGTGCAG,8180 fluorescence intensity (a.u.)
11,GTGGGTCCACTTGCTACACATACCACCCCACTTAAACTTTCGGAGTCACCTAGTGCAG,8640 fluorescence intensity (a.u.)
12,CTCTCCTCTCATCTCATCTCATCTCCAAGGCTGGTCTTTACGGAGTCACCTAGTGCAG,8320 fluorescence intensity (a.u.)
13,GAACGGTCAAACATGTGTTAAAAAGTCAACGGTGTTAAACCGGAGTCACCTAGTGCAG,9470 fluorescence intensity (a.u.)
14,CTTTCCGTCGCGTCTCGTCTTCTCATGGTTGCAACTCTCCCGGAGTCACCTAGTGCAG,18100 fluorescence intensity (a.u.)
15,GTCCCTAAATATTTGACGCCGTTGACTTTTTTAAACATGTCGGAGTCACCTAGTGCAG,28500 fluorescence intensity (a.u.)
16,GGATACTGCACAGCCCTTGATCACAATACAGTGCATTTCTCGGAGTCACCTAGTGCAG,9450 fluorescence intensity (a.u.)
17,CATCTTTGTGGTTGTGTGGGTGTGTGTGTATATATATACCCGGAGTCACCTAGTGCAG,8180 fluorescence intensity (a.u.)
18,ATGAGTGATTGATTTCTTGTTTATAGGAGTGGGTTGTTCACGGAGTCACCTAGTGCAG,11200 fluorescence intensity (a.u.)
19,GCACCTCTTTCCTATCACGCGTCACCTTGCTCCATTGTCGCGGAGTCACCTAGTGCAG,19000 fluorescence intensity (a.u.)
20,TGTACTGTAGGGGTGGGATTGTGATTGGAAAATGAATGAACGGAGTCACCTAGTGCAG,18600 fluorescence intensity (a.u.)
21,CTTCTCCTGCTTGTTTCCTTGTCTTGTGGTGCATCACATCCGGAGTCACCTAGTGCAG,8810 fluorescence intensity (a.u.)
22,ACCCGTCTCTCTTTCTTTCTTTCTCTCTCTCCTGTGTTTTCGGAGTCACCTAGTGCAG,8600 fluorescence intensity (a.u.)

row,Sequence,binding signal
1,CCACCGCCCGCCGTCGTCTCTCTCTCTCTCTCTCTCTCTTCGGAGTCACCTAGTGCAG,9970 fluorescence intensity (a.u.)
2,GAGGATTGATTTGTTTTTTTTTTTTGGGGTTTTCTCTTCTCGGAGTCACCTAGTGCAG,16300 fluorescence intensity (a.u.)
3,TGACGACGCCATTGACTTTTGAACACATGTTTGACCATTCCGGAGTCACCTAGTGCAG,15900 fluorescence intensity (a.u.)
4,TCATCTTGCTTTCCCCTTCTTCGCCCACGCGGCCGCGGCCCGGAGTCACCTAGTGCAG,8620 fluorescence intensity (a.u.)
5,CAACCTCTCCGGGGCGGGGCTGGCCGGCGAGCTGGCGGCGCGGAGTCACCTAGTGCAG,9150 fluorescence intensity (a.u.)
6,ATTGTTTGTCCCGTCCCTACATCACGCCAAAAGTCACAACCGGAGTCACCTAGTGCAG,11800 fluorescence intensity (a.u.)
7,CAGCTATCGTTATTCTGAAGATCCACCAAGCACAATCTTACGGAGTCACCTAGTGCAG,8280 fluorescence intensity (a.u.)
8,CCTTGTTTGCTCGGTTTTTGTAAGTTGAGGGACGGGTCATCGGAGTCACCTAGTGCAG,18700 fluorescence intensity (a.u.)
9,CTAGTTGCTCCTAACTTGGCCTACTGTCCTCCATCTCCAACGGAGTCACCTAGTGCAG,9280 fluorescence intensity (a.u.)
10,TTCACAGTGTAGTTGTTTTATTTAGCCAGTATTTTTTTTTCGGAGTCACCTAGTGCAG,8820 fluorescence intensity (a.u.)
11,CGTCACTTTTTTTTCTCCCCTATTTCTTTTCTCCTTTTCTCGGAGTCACCTAGTGCAG,10900 fluorescence intensity (a.u.)
12,TGTTGACTTTTTTTATTAACGTTTAGCATTTATCTTATTTCGGAGTCACCTAGTGCAG,18000 fluorescence intensity (a.u.)
13,CTGTTTAGATCTCCTAGCAACATTTTACACTCTCTTGCATCGGAGTCACCTAGTGCAG,8740 fluorescence intensity (a.u.)
14,GGAGAGGAGCGGGCGGGTTGGTGTTGGGAAGGGAGGGATGCGGAGTCACCTAGTGCAG,18200 fluorescence intensity (a.u.)
15,AGTATCAAGCGATACAGGAGCTCCTCACTCCATCTCTCTACGGAGTCACCTAGTGCAG,8330 fluorescence intensity (a.u.)
16,CTCCCTTGCCGTCCCAGTTTCCCTGTATTCTGCATGCCGTCGGAGTCACCTAGTGCAG,9850 fluorescence intensity (a.u.)
17,TATTAAATCATTTAATTTTAGCTATTGTTTTTTATTTATTCGGAGTCACCTAGTGCAG,9250 fluorescence intensity (a.u.)
18,ACTCCATCAATTTTTCATTATGTCTGTGTTTGTCCTGACTCGGAGTCACCTAGTGCAG,14900 fluorescence intensity (a.u.)
19,GATTGAGGGGAATGTTCCATGTTTTGTTGAACTCTTTTCCCGGAGTCACCTAGTGCAG,9320 fluorescence intensity (a.u.)

# From article PMC7819943, “Rice protein-binding microarrays: a tool to detect cis-acting elements near promoter regions in rice”
